Source: PubChem (several laboratories)
NPR1 activator: GC-A (human) enzyme activation. HEK293 GC-A cells, cGMP TR-FRET, EC30 ANP; 0% at EC30 ANP, 100% saturating ANP. activation, % at 10 µM. 370,000 tested, 0.14% active. AID 1671463; in the data active means activation above about 40%
GC-B act: GC-B (human) receptor activation. P20594. HEK293-GC-B cells, CNP EC30, cGMP TR-FRET; 0% at EC30 CNP, 100% saturating CNP. activation, % at 10 µM. 370,000 tested, 0.11% active;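 active means activation at 10 µM reaching about 35% in either raw or pattern-adjusted values, limit read from the data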
ADAM10 inh: inhibitors of human ADAM10 | O14672 | 370,000 tested, 0.62% active | recombinant ADAM10, EDANS/DABCYL FRET peptide cleavage, 3 h | inhibition, % at 7 µM;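 active means inhibition above a per-campaign cutoff equal to the mean of compounds falling between control-based bounds plus 3 SD, cut at about 20% in these data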;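 further: 0% = DMSO wells while the 100% control is not disclosed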
ADAM17 inh: inhibitors of human ADAM17; P78536; recombinant ADAM17, EDANS/DABCYL FRET peptide cleavage; inhibition, % at 6.95 µM; 370,000 tested, 0.83% active; AID 720648;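 active means inhibition above the mean of compounds lying between control limits plus 3 SD, set per campaign, cut at about 8.5% in these data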;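 further: 0% = DMSO-only wells as the low control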
Target sequence (P78536 215-824 limits assumed): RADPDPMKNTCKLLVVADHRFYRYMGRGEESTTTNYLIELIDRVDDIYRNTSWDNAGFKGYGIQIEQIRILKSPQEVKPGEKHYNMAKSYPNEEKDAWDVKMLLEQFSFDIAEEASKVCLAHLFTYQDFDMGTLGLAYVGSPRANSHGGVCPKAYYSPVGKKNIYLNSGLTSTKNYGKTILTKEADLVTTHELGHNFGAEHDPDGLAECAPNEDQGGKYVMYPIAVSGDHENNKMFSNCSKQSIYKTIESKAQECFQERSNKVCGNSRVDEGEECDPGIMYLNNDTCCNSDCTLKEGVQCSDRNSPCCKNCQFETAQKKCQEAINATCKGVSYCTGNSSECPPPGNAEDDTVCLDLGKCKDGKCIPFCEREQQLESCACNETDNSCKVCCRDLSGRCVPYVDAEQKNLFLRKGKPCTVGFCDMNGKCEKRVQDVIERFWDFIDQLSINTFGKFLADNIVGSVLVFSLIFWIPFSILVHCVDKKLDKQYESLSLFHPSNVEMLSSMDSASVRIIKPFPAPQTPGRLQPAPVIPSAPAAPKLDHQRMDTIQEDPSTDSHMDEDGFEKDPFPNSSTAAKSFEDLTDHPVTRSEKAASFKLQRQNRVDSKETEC
ADAM10 confirm: confirmation of inhibitors of human ADAM10; ADAM10 QFRET peptide cleavage, EDANS fluorescence; inhibition, % at 6.95 µM; shares compounds with ADAM10 inh; 2,100 tested, 1% active;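 active means inhibition above about 20% chosen separately for each screening run, limit read from the data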;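 further: 0% = DMSO wells and 100% = marimastat wells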
ADAM17 ctr: counter-screen for ADAM10 exosite inhibitors: inhibitors of human ADAM17 | ADAM17 QFRET peptide cleavage, EDANS fluorescence | inhibition, % at 6.95 µM | shares compounds with ADAM10 inh | 2,100 tested, 0.5% active;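 active means mean triplicate inhibition above the solvent-only control wells' mean plus 3 SD, cut at about 12% in these data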;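 further: 0% = DMSO wells and 100% = marimastat wells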
* = called active by the depositor; i = inactive; . = no result shown. Rows were chosen to be rich in hits. Some 1.3% of all compounds tested hit in one or more screens of this group.

SMILES	NPR1 activator	GC-B act	ADAM10 inh	ADAM17 inh	ADAM10 confirm	ADAM17 ctr
NC(=O)c1ccsc1NC(=O)CS(=O)(=O)c1ccccc1	3	-3	84*	-1	0	0
CC(=O)c1c(C)nc2sc3c(=N)n(N)cnc3c2c1-c1ccc(Cl)cc1	5	-7	21*	1	3	1
CCc1c(C#N)c(SCCC(=O)Nc2cccc(OC)c2)nc2c1C(=O)CC(C)(C)C2	-3	-4	22*	7	8	1
Cc1cccc(-c2noc(-c3ccccc3C(=O)NCC3CCCO3)n2)c1 (centres undefined)	2	2	2	1	.	.
CCOC(=O)c1cc(-c2csc(-c3cccc(Cl)c3)n2)on1	19	1	1	-3	.	.
CC(C)C[C@H](NC(=O)N1c2ccccc2NC(=O)[C@@H]1C(C)C)C(=O)N[C@@H](Cc1ccccc1)C(=O)O	0	-6	-10	-1	.	.
CCOC(=O)c1c(-c2ccccc2)oc2ccc(O)cc12	-9	-16	-12	-7	.	.
Cc1ccc(C)c(NS(=O)(=O)c2cc(C(=O)Nc3ccccc3-c3ccccc3)ccc2C)c1	-6	-3	18	5	.	.
COc1ccccc1NC(=O)Nc1ccc(-n2ccc(C(F)(F)F)n2)cc1	-2	-3	30*	7	5	1
O=C1NC[C@H](CC2CCCCC2)N(CCc2cccc3ccccc23)C1=O	-10	-5	2	0	.	.
C=CCNC(=S)Nc1sc2c(c1C#N)CCCC2	2	-3	-31	-13	.	.
CN(C)c1ccc(-c2ccnc3c2CC(C)(C(=O)Nc2cccc(Oc4ccccc4)c2)O3)cc1 (centres undefined)	-2	-4	-293	-102	.	.
Nc1[nH]c(C(=O)c2ccccc2)c(-c2ccccc2[N+](=O)[O-])c1C(=O)NCCc1c[nH]c2ccccc12	-4	-7	25*	12*	3	2
CNC(=O)C(NC(=O)CNC(=O)c1ccc(Cl)cc1)C(C)(C)C (centres undefined)	3	10	-6	-1	.	.
CCOC(=O)Cn1ccc(NC(=O)COc2ccc(F)cc2)n1	17	-1	3	1	.	.
O=C(Nc1nc2ncccn2c1-c1ccc(F)cc1)C1CC1	4	-2	i	-173	.	.
CN(CC(=O)Nc1cc(Cl)cc(Cl)c1)Cc1cccs1	0	4	22*	1	7	2
O=S1(=O)c2c(F)cccc2O[C@@H](COCc2ccccc2)CN1CCc1ccc(F)cc1	0	7	21*	9	5	1
Cc1ccccc1Nc1nc(N)nc(CSc2nc3ccccc3s2)n1	4	-4	10	3	.	.
COc1cccc(NC(=S)NC(Cc2ccccc2)c2ccccc2)c1 (centres undefined)	-8	-5	21*	7	6	2
O=C1N[C@@H](Cc2c[nH]c3ccccc23)COC(=O)[C@H](Cc2ccc(F)cc2)C/C=C\C[C@H]1CC(=O)N(CCO)Cc1ccccc1	-3	-2	22*	5	6	2
CCOC(=O)N1CCN(C(=O)C[C@H]2C[C@@]3(C(=O)OC)C(=C[C@H](COCc4ccccc4)O[C@@H]3C)N(Cc3ccc(Cl)cc3Cl)C2=O)CC1	0	3	7	2	.	.
O/N=C(/c1ccc(F)cc1)C1CC1c1c(F)cccc1Cl (centres undefined)	-10	-7	26*	4	3	1
C[C@H](CO)N1C[C@H](C)[C@H](CN(C)C(=O)c2cc(-c3ccccc3)on2)OCc2cnnn2CCCC1=O	-1	1	-7	-2	.	.
CN(C)CCCNC(=O)C1(O)c2cc(Br)ccc2NC(=O)N1c1c(F)cccc1F (centres undefined)	4	2	-1	2	.	.
SMILES	NPR1 activator	GC-B act	ADAM10 inh	ADAM17 inh	ADAM10 confirm	ADAM17 ctr
Cc1cc(N2CCOCC2)ccc1/C=C\[N+](=O)[O-]	14	-1	20*	5	1	0
COC(=O)C[C@@H]1OC[C@H](C(C)C)N1S(=O)(=O)c1ccc(C)cc1	-5	5	-8	-2	.	.
CCOC(=O)c1c(NC(=O)CN2CCN(S(=O)(=O)c3cc(Cl)ccc3Cl)CC2)sc(C(=O)N(C)C)c1C	1	7	-3	5	.	.
O=C(CSc1nnc(SCc2ccccc2)s1)NNC(=S)Nc1ccccc1	-2	7	24*	8	0	1
O=C(NNC(=O)c1cc(Br)ccc1Cl)c1csc(N2CCOCC2)n1	-1	3	12	-4	.	.
Cc1oc(-c2ccccc2)cc1C(=O)Nc1ccc(N(C)C)cc1	5	2	22*	7	7	4
O=C(COC(=O)c1cc(-c2cccs2)nn1-c1ccccc1)Nc1ccc(Cl)c([N+](=O)[O-])c1	-2	-2	21*	7	6	2
CCCCN1CCCOc2cc(Br)ccc2S1(=O)=O	-5	1	0	-1	.	.
Cc1csc(NC(=O)c2cccc(Cn3nc(C)c(Br)c3C)c2)n1	8	7	20*	3	4	1
O=C1CSC(c2cccc(F)c2)N1c1c(F)cccc1F (centres undefined)	-1	-1	23*	1	0	0
COc1ccc(C(=O)Nc2ccccc2C(=O)N2CCOCC2)cc1OC	-2	0	21*	2	2	0
CCOC(=O)C1CCN(C(=O)Cn2cnc3sc(C)c(S(=O)(=O)N4CCOCC4)c3c2=O)CC1	-1	2	-10	0	.	.
COc1cccc(C(=O)NCCCNc2nc3cc(C)cc(C)c3cc2C#N)c1	3	-6	-89	-26	.	.
C[C@@H]1CN([C@H](C)CO)S(=O)(=O)c2ccc(C#Cc3ccccc3)cc2O[C@H]1CN(C)C(=O)Nc1ccc2c(c1)OCO2	-1	-4	20*	6	9	3
Cc1cc(-n2c(=S)sc3c(=O)n(-c4ccc(F)cc4)c(SCC(=O)O)nc32)ccc1Cl	4	3	-5	2	.	.
CCOC(=O)CN1CCCc2nc(-c3ccc(OC)cc3)ccc21	2	8	-450	-125	.	.
CC1CCN(CCCNC(=O)CN2CCN(Cc3ccc(Cl)cc3)C2=O)CC1	2	4	49*	-1	3	1
O=C(OCc1cn(Cc2ccccc2F)nn1)N1CCOCC1	3	2	-10	-8	.	.
Cc1ccc(N=C(NOCc2ccc(Cl)cc2Cl)c2nonc2N)c(C)c1	-5	-9	21*	5	7	2
C[C@H]1/C=C/CC(=O)N[C@@H](c2ccc3ccccc3c2)[C@@H](C)/C=C/CC(=O)N[C@H]1c1ccc2ccccc2c1	-1	-1	3	-1	.	.
O=C(COc1ccc(Cl)cc1)NNC(=O)c1ccc2c(=O)n3c(nc2c1)CCC3	-5	-8	81*	3	2	1
COc1cccc(-c2nc(Cl)nc3cc(Cl)ccc23)c1	11	4	5	0	.	.
CC(C)(C)CNC(=O)C1(C)CCN1C(=O)c1ccccc1CCc1ccccc1 (centres undefined)	0	5	-6	2	.	.
COc1ccccc1NCC(O)COc1ccc(C(C)(C)C)cc1 (centres undefined)	1	0	21*	5	2	1
COc1ccc(NC(=O)NNC(=O)CCn2nc(C)c([N+](=O)[O-])c2C)cc1OC	-1	0	-3	0	.	.
